Values joined by “and” are separate entries in the source; they are usually repeats but may differ in a detail not shown here. Equal entries are not always repeated. Inconclusive results are not listed. Some compounds were tested as several samples or in several runs, with calls that do not always agree. Active and inactive are the calls of the source. How the source made its calls, unless noted: active means hit-call score of the fitted dose curve at least 0.9, where 1 is the maximum; inconclusive means response in the unintended direction; inactive means score below 0.9.
Tests used:
[1] = target: human Peroxisome Proliferator-activated Receptor delta (PPARd), PPARD (gene 5467) (UniProt Q03181); assay: ATG_PPARd_TRANS: Attagene TRANS-FACTORIAL HepG2 Assay for human Peroxisome Proliferator-activated Receptor delta (PPARd) (AID 2283002)
In short: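 Read-out is induced reporter mRNA, quantified by RT-PCR with fluorescent labelling and capillary electrophoresis after 24 h dosing. Cells are HepG2 transiently carrying multiple GAL4-UAS reporter units driven by exogenous NR-GAL4 chimeras; DMSO serves as baseline.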

[2] = read-out: Intercellular Adhesion Molecule 1 (ICAM1), ICAM1 (gene 3383); assay: BSK_3C_ICAM1: BioMAP Diversity Plus: 3C Assay for Intercellular Adhesion Molecule 1 (ICAM1) Biomarker Activity (AID 2283003; active means hit-call score of the fitted dose curve at least 0.9, where 1 is the maximum; inactive means score below 0.9); settings: primary human endothelial cells (HUVEC); actives raise or lower the signal
In short: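 Primary human umbilical vein endothelial cells in the BioMAP 3C system were exposed to chemicals for 24 h, then ICAM-1 was quantified by ELISA. Activity was fitted bidirectionally against the DMSO negative control baseline.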

[3] = BSK_3C_Proliferation: Cell Proliferation Assessment in the BioMAP Diversity Plus: 3C Assay (AID 2283006; active means hit-call score of the fitted dose curve at least 0.9, where 1 is the maximum; inactive means score below 0.9;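 on AC50: potency may reflect either rise or fall in cell number versus DMSO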); settings: primary human endothelial cells (HUVEC)
In short: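 Human umbilical vein endothelial cells were grown sub-confluent and exposed to chemical for 48 h, then fixed with 10% TCA and stained with 0.1% sulforhodamine B; absorbance at 560 nm gave relative cell number, fitted bidirectionally against DMSO baseline.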

[4] = target: Peroxisome proliferator-activated receptor gamma (Homo sapiens) (UniProt P37231); assay: ATG_PPARg_TRANS: Attagene TRANS-FACTORIAL HepG2 Assay for human Peroxisome Proliferator-activated Receptor-gamma (PPARg) (AID 2283007)
In short: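 Read-out: reporter mRNA induction, detected by fluorescence after RT-PCR and capillary electrophoresis. Transiently transfected human HepG2 liver cells carrying a chimeric NR-Gal4 construct were dosed for 24 h; activity was fitted upward relative to DMSO.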

[5] = target: human RAR-related Orphan Receptor beta (RORb), RORB (gene 6096) (UniProt Q92753); assay: ATG_RORb_TRANS: Attagene TRANS-FACTORIAL HepG2 Assay for human RAR-related Orphan Receptor beta (RORb) (AID 2283010);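 on AC50: potency for increased reporter mRNA meaning activation of RORb-Gal4 chimera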
In short: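 HepG2 cells were transiently transfected with multiplexed GAL4-UAS reporter units expressing chimeric nuclear receptor–GAL4 proteins, then dosed for 24 h. Reporter mRNA was quantified by RT-PCR with fluorescent labelling and capillary electrophoresis; gain of signal was fitted relative to DMSO.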

[6] = target: human RAR-related Orphan Receptor gamma (RORg), RORC (gene 6097) (UniProt P51449); assay: ATG_RORg_TRANS: Attagene TRANS-FACTORIAL HepG2 Assay for human RAR-related Orphan Receptor gamma (RORg) (AID 2283011);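 on AC50: potency for induction of reporter transcripts above DMSO so activators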
In short: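 Activity is scored as increase in GAL4-UAS reporter mRNA over DMSO, detected by fluorescent RT-PCR and capillary electrophoresis in HepG2 cells transiently expressing a RORg-Gal4 chimera, 24 h after dosing.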

[7] = target: human Retinoid X Receptor beta (RXRb), RXRB (gene 6257) (UniProt P28702); assay: ATG_RXRb_TRANS: Attagene TRANS-FACTORIAL HepG2 Assay for human Retinoid X Receptor beta (RXRb) (AID 2283013)
In short: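 HepG2 cells transiently transfected with multiplexed reporter units driven by GAL4-UAS and exogenous chimeric NR-Gal4 proteins; treated 24 h. Reporter mRNA measured by RT-PCR, 6-FAM labelling and capillary electrophoresis; gain-of-signal fitted versus DMSO baseline.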

[8] = target: human Thyroid Receptor alpha (THRa1), THRA (gene 7067) (UniProt P10827); assay: ATG_THRa1_TRANS: Attagene TRANS-FACTORIAL HepG2 Assay for human Thyroid Receptor alpha (THRa1) (AID 2283014)
In short: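 First, HepG2 cells receive multiple GAL4-UAS reporter units and the chimeric receptor. They are then dosed for 24 h, after which RNA is reverse-transcribed, amplified, labelled, HpaI-cut and sized by capillary electrophoresis; gain relative to DMSO is scored.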

[9] = read-out: E-selectin (Homo sapiens) (UniProt P16581); assay: BSK_3C_Eselectin: BioMAP Diversity Plus: 3C Assay for Eselectin Biomarker Activity (AID 2283015; active means hit-call score of the fitted dose curve at least 0.9, where 1 is the maximum; inactive means score below 0.9); settings: primary human endothelial cells (HUVEC); actives raise or lower the signal
In short: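 Human vascular endothelium from umbilical vein is exposed to test chemicals for 24 h. E-selectin levels are read by ELISA and compared with DMSO controls.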

[10] = read-out: Interleukin-1 alpha (IL1a), IL1A (gene 3552); assay: BSK_BE3C_IL1a: BioMAP Diversity Plus: BE3C Assay for Interleukin-1 alpha (IL1a) Biomarker Activity (AID 2283016; active means hit-call score of the fitted dose curve at least 0.9, where 1 is the maximum; inactive means score below 0.9); settings: primary human bronchial epithelial cells; actives raise or lower the signal
In short: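 Human primary bronchial epithelial cells (BE3C system) were dosed with compound and IL-1a measured by ELISA 24 h later. Activity was fitted bidirectionally against DMSO baseline; cytotoxicity was tracked in parallel cultures by SRB total-protein staining.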

[11] = read-out: Monocyte Chemoattractant Protein-1 (MCP1), CCL2 (gene 6347); assay: BSK_3C_MCP1: BioMAP Diversity Plus: 3C Assay for Monocyte Chemoattractant Protein-1 (MCP1) Biomarker Activity (AID 2283017; active means hit-call score of the fitted dose curve at least 0.9, where 1 is the maximum; inactive means score below 0.9); settings: primary human endothelial cells (HUVEC); actives raise or lower the signal
In short: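 Endothelial cells from human umbilical vein are dosed with chemical, cultured 24 h, then assayed for MCP-1 by ELISA; both increases and decreases are modelled against DMSO controls.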

[12] = read-out: Human Leukocyte Antigen - DR isotype (HLADR), HLA-DRA (gene 3122); assay: BSK_3C_HLADR: BioMAP Diversity Plus: 3C Assay for Human Leukocyte Antigen - DR isotype (HLADR) Biomarker Activity (AID 2283019; active means hit-call score of the fitted dose curve at least 0.9, where 1 is the maximum; inactive means score below 0.9); settings: primary human endothelial cells (HUVEC); actives raise or lower the signal
In short: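 Endothelial cells from human umbilical vein are treated with test chemical; after 24 h, HLA-DR levels are measured by ELISA. Data are fitted in both directions using DMSO as the baseline.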

[13] = read-out: Interleukin-8 (IL8), CXCL8 (gene 3576); assay: BSK_3C_IL8: BioMAP Diversity Plus: 3C Assay for Interleukin-8 (IL8) Biomarker Activity (AID 2283020; active means hit-call score of the fitted dose curve at least 0.9, where 1 is the maximum; inactive means score below 0.9); settings: primary human endothelial cells (HUVEC); actives raise or lower the signal
In short: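 Primary human umbilical vein endothelial cells (3C system) were exposed to test chemical for 24 h, then IL-8 was quantified by ELISA. Responses were fitted bidirectionally against DMSO vehicle as baseline.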

[14] = read-out: Monokine induced gamma interferon (MIG), CXCL9 (gene 4283); assay: BSK_3C_MIG: BioMAP Diversity Plus: 3C Assay for Monokine induced gamma interferon (MIG) Biomarker Activity (AID 2283021; active means hit-call score of the fitted dose curve at least 0.9, where 1 is the maximum; inactive means score below 0.9;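 on AC50: MIG protein level measured by immunoassay in the treated endothelial cultures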); settings: primary human endothelial cells (HUVEC); actives raise or lower the signal
In short: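 Primary human umbilical vein endothelial cells in the 3C system were exposed to chemical for 24 h, after which MIG was quantified by ELISA. Activity was fitted bidirectionally against DMSO as negative control and baseline.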

[15] = target: human Vitamin D Receptor (VDR), VDR (gene 7421) (UniProt P11473); assay: ATG_VDR_TRANS: Attagene TRANS-FACTORIAL HepG2 Assay for human Vitamin D Receptor (VDR) (AID 2283022)
In short: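 Fluorescence of labelled reporter cDNA fragments, resolved by capillary electrophoresis, gives mRNA induction after 24 h treatment of HepG2 cells carrying transfected Gal4-fusion reporter units. Activity is fitted in the positive direction with DMSO as baseline.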

[16] = BSK_3C_SRB: Viability Assessment in the BioMAP Diversity Plus: 3C Assay (AID 2283023; active means hit-call score of the fitted dose curve at least 0.9, where 1 is the maximum; inactive means score below 0.9;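 further: fitted both ways against DMSO so a hit may be signal rise or drop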); settings: primary human endothelial cells (HUVEC)
In short: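 Cells were dosed with chemical, cultured 24 h, fixed with 10% TCA, stained with 0.1% SRB and read at 560 nm. Human umbilical vein endothelium was used; DMSO served as negative control and baseline.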

[17] = target: Nuclear receptor subfamily 1 group I member 2 (Homo sapiens) (UniProt O75469); assay: ATG_PXR_TRANS: Attagene TRANS-FACTORIAL HepG2 Assay for human Pregnane X Receptor (PXR) (AID 2283008)
In short: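 Measures mRNA induction of a GAL4-UAS-driven reporter in human HepG2 cells transiently expressing PXR fused to Gal4, following 24 h treatment. DMSO served as negative control and baseline.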

[18] = target: Retinoic acid receptor RXR-alpha (Homo sapiens) (UniProt P19793); assay: ATG_RXRa_TRANS: Attagene TRANS-FACTORIAL HepG2 Assay for human Retinoid X Receptor alpha (RXRa) (AID 2283012)
In short: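 HepG2 cells transiently transfected with multiplexed GAL4-UAS reporter units and chimeric NR-GAL4 fusions, dosed 24 h. Reporter mRNA measured by RT-PCR, FAM labelling, HpaI digestion and capillary electrophoresis; gain-of-signal fitted relative to DMSO baseline.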

[19] = read-out: Monocyte Chemoattractant Protein-1 (MCP1), CCL2 (gene 6347); assay: BSK_4H_MCP1: BioMAP Diversity Plus: 4H Assay for Monocyte Chemoattractant Protein-1 (MCP1) Biomarker Activity (AID 2283018; active means hit-call score of the fitted dose curve at least 0.9, where 1 is the maximum; inactive means score below 0.9); settings: primary human endothelial cells (HUVEC); actives raise or lower the signal
In short: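 Human umbilical vein endothelial cells (4H system) dosed with chemical; MCP-1 measured by ELISA 24 h after dosing. Bidirectional curve fitting against DMSO negative control as baseline; parallel SRB total-protein staining tracks overt cytotoxicity.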

[20] = target: human Retinoic Acid Receptor beta (RARb), RARB (gene 5915) (UniProt P10826); assay: ATG_RARb_TRANS: Attagene TRANS-FACTORIAL HepG2 Assay for human Retinoic Acid Receptor beta (AID 2283004)
In short: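 HepG2, transient MRTU transfection, NR–Gal4 chimera, 24 h treatment; RT-PCR plus CE fluorescence detection of reporter mRNA; gain of signal vs DMSO.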

Measured: AC50

Sequence of human Thyroid Receptor alpha (THRa1), THRA (gene 7067) (P10827 whole entry, looked up, the tested form may be a part): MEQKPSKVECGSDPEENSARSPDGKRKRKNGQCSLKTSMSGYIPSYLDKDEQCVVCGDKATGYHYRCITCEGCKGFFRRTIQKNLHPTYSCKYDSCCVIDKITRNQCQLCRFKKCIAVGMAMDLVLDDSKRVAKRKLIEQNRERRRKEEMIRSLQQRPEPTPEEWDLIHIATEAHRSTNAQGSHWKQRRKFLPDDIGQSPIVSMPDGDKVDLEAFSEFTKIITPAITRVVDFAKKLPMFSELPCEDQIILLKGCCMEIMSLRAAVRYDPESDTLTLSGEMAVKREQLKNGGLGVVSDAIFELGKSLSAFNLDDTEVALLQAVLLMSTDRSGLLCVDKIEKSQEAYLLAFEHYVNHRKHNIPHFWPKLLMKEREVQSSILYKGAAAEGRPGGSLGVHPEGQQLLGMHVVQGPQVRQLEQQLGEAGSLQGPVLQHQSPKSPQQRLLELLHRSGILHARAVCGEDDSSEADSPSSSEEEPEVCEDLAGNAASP
Sequence of human Vitamin D Receptor (VDR), VDR (gene 7421) (P11473 whole entry, looked up, the tested form may be a part): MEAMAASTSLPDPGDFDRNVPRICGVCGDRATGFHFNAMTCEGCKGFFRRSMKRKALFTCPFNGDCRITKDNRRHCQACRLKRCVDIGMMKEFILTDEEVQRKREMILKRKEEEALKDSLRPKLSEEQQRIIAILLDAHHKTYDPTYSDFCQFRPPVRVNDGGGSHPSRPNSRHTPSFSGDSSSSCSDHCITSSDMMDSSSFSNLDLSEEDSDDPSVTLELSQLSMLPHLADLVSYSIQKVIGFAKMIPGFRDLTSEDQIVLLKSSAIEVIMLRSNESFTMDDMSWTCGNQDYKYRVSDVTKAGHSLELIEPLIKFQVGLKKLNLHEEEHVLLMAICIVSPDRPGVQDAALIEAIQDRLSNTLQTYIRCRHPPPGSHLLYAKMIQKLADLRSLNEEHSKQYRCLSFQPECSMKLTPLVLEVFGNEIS
Sequence of E-selectin (Homo sapiens) (P16581 whole entry, looked up): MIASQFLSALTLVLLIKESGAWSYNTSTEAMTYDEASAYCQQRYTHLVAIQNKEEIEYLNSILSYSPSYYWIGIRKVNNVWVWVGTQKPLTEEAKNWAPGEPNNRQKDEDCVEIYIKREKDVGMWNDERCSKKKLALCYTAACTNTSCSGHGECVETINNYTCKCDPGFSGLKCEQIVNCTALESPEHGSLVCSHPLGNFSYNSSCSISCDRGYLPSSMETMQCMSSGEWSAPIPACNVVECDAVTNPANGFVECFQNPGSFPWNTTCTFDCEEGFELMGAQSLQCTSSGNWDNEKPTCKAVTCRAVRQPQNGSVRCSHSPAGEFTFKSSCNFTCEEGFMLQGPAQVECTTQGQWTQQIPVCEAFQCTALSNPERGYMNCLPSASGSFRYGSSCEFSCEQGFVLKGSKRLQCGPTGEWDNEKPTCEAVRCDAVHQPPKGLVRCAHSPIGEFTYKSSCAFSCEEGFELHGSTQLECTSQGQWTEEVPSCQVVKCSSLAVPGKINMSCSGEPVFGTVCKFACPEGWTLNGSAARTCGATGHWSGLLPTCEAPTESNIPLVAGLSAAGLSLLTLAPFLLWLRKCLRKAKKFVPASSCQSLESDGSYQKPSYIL
Sequence of Nuclear receptor subfamily 1 group I member 2 (Homo sapiens) (O75469 whole entry, looked up, the tested form may be a part): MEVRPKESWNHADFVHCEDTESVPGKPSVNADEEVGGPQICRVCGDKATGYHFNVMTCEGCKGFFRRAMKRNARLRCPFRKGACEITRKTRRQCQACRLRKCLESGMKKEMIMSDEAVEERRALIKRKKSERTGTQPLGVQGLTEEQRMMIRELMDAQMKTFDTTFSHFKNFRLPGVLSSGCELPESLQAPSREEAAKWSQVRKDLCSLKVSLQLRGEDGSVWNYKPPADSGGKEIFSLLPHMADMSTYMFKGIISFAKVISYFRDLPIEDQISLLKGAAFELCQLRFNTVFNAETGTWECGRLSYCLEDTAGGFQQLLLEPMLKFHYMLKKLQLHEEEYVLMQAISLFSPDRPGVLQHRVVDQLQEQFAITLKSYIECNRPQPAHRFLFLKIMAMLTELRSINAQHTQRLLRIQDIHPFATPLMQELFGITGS
Sequence of human RAR-related Orphan Receptor gamma (RORg), RORC (gene 6097) (P51449 whole entry, looked up, the tested form may be a part): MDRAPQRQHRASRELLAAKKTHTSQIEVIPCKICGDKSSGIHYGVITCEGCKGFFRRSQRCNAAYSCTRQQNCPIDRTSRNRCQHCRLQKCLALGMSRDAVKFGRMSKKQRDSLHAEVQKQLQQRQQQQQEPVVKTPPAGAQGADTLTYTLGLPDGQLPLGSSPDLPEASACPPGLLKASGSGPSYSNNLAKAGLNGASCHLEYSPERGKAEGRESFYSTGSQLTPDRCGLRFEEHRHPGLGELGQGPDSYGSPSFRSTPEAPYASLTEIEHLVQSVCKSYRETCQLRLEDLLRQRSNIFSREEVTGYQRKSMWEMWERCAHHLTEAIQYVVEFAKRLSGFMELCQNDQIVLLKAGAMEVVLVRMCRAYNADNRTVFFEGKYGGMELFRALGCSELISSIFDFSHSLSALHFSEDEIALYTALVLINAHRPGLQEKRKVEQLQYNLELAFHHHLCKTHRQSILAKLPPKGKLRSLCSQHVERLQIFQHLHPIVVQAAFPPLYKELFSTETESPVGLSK
Sequence of human Retinoid X Receptor beta (RXRb), RXRB (gene 6257) (P28702 whole entry, looked up, the tested form may be a part): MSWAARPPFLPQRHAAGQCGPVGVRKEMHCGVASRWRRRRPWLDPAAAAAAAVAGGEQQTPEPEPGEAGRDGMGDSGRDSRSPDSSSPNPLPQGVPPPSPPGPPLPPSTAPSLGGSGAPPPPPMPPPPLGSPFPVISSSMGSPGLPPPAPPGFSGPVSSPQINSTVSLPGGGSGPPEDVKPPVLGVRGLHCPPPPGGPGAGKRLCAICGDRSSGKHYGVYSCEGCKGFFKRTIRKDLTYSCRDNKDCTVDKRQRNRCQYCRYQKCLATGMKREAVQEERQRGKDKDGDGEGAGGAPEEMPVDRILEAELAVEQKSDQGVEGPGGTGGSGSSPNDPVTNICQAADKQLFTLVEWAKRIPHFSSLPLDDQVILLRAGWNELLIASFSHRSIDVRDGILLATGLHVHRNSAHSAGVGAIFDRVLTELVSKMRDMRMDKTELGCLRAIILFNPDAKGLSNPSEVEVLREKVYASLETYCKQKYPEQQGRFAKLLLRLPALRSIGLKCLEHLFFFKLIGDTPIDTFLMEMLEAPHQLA
Sequence of human Peroxisome Proliferator-activated Receptor delta (PPARd), PPARD (gene 5467) (Q03181 whole entry, looked up, the tested form may be a part): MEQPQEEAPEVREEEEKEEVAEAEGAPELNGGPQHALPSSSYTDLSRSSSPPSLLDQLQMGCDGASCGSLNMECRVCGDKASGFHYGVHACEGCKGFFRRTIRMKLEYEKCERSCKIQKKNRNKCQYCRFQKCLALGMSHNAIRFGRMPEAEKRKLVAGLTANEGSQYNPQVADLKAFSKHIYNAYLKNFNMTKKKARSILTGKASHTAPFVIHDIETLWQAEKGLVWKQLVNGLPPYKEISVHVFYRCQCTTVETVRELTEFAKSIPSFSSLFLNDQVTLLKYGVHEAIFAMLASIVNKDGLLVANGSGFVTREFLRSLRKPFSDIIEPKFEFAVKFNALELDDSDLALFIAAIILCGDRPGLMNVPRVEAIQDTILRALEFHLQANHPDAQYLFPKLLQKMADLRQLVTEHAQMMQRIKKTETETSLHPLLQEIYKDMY
Sequence of Peroxisome proliferator-activated receptor gamma (Homo sapiens) (P37231 whole entry, looked up, the tested form may be a part): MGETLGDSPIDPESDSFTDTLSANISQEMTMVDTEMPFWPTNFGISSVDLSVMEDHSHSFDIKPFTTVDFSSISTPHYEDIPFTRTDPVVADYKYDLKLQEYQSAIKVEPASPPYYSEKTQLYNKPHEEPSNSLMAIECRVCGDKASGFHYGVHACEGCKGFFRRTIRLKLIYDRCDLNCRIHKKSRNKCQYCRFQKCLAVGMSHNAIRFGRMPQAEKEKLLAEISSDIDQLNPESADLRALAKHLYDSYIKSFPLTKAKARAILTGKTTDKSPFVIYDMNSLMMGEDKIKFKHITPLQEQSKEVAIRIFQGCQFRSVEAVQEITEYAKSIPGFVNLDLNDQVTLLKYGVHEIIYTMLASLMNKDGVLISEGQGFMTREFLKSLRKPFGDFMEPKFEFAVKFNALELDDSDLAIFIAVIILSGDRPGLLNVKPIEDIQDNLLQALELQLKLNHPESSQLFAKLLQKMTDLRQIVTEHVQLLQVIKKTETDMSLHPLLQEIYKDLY
Sequence of human Retinoic Acid Receptor beta (RARb), RARB (gene 5915) (P10826 whole entry, looked up, the tested form may be a part): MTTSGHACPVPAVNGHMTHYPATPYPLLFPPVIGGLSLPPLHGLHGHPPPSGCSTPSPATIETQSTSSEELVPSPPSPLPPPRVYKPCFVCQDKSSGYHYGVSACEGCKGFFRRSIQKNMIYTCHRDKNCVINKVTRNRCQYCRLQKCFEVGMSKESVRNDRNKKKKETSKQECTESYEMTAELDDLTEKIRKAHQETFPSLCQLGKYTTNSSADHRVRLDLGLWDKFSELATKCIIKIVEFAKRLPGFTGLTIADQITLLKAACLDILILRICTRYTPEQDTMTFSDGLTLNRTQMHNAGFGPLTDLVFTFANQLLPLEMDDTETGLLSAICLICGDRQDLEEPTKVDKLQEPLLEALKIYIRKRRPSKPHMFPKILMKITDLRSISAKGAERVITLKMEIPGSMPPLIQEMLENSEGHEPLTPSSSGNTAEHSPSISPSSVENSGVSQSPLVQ
Sequence of human RAR-related Orphan Receptor beta (RORb), RORB (gene 6096) (Q92753 whole entry, looked up, the tested form may be a part): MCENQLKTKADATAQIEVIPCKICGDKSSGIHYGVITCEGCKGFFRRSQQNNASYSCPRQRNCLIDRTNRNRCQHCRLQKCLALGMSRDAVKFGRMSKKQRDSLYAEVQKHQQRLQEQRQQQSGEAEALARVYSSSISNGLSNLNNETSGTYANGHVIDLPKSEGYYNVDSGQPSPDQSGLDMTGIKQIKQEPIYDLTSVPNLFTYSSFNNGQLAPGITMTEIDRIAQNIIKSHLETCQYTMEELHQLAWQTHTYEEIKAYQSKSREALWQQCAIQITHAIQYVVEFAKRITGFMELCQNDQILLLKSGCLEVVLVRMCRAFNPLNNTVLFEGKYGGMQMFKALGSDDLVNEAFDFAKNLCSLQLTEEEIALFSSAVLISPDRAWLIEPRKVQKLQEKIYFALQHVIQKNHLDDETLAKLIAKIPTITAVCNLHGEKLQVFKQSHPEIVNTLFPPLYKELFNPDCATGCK

O=c1[nH]sc2ccccc12
inactive: [1] | [4] | [5] | [6] | [7] | [8] | [15]
active: [2] 18.2 µM | [3] 1.55 µM | [9] 13.5 µM | [10] 27.7 µM | [11] 11.7 µM | [12] 5.39 µM | [13] 14.4 µM | [14] 28.9 µM | [16] 13.8 µM

O=c1c(-c2ccc(O)cc2)coc2cc(O)cc(O)c12
active: [3] 8.1 µM | [4] 32.7 µM [middle of 4 runs] | [17] 24.2 µM | [5] 27.4 µM | [6] 26.5 µM | [7] 25.2 µM and 27.2 µM | [11] 25.3 µM | [12] 21.1 µM
inactive: [1] | [2] | [17] | [5] | [6] | [7] | [8] | [9] | [14] | [15]

CN(C)C(=O)C1(N2CCCCC2)CCN(CC[C@@]2(c3ccc(Cl)c(Cl)c3)CN(C(=O)c3ccccc3)CCO2)CC1
active: [2] 36.8 µM | [3] 6.91 µM | [9] 29.8 µM | [10] 29.2 µM | [11] 22.9 µM | [19] 18.9 µM | [12] 12.4 µM | [13] 24.3 µM | [14] 34.7 µM
inactive: [1] | [17] | [18] | [8] | [15]

CCCCCCCCOc1ccc(C(=O)c2ccccc2)c(O)c1
active: [12] 24.7 µM | [16] 28.7 µM
not listed: [3] | [6] | [7] | [18] | [19]
inactive: all other assays above

CCCCCCCCN(C)CCCCCCCC
active: [7] 43.5 µM
not listed: [4] | [6] | [18] | [19]
inactive: all other assays above

CCCOC(=O)c1cc(O)c(O)c(O)c1
active: [3] 10.5 µM | [4] 31.8 µM
not listed: [5] | [6] | [18] | [20]
inactive: all other assays above

Clc1cc(Cl)c2c(c1)N=C1CCCCCN1C2
active: [4] 16.1 µM | [17] 20.2 µM
not listed: [3] | [5] | [7] | [8] | [15]
inactive: all other assays above

CCCCCCCCOC(=O)c1cc(O)c(O)c(O)c1
inactive: [20] | [5] | [7] | [8]
active: [1] 39.7 µM | [2] 35.5 µM | [4] 39.8 µM | [17] 6.39 µM | [9] 38.8 µM | [10] 33.4 µM | [11] 31.8 µM | [19] 8.64 µM | [12] 15.3 µM | [13] 30.8 µM | [14] 39.3 µM | [15] 55 µM

CCCCOC(=O)c1ccc(O)cc1
active: [4] 39.9 µM and 54 µM and 27.3 µM | [7] 26.9 µM and 26.4 µM
inactive: [1] | [2] | [4] | [17] | [7] | [8] | [9] | [10] | [11] | [12] | [13] | [14] | [15] | [16]

O=CCCCC=O
active: [3] 25.1 µM | [9] 33.7 µM | [10] 33.2 µM | [12] 29.5 µM | [16] 31.7 µM
not listed: [8] | [18] | [19] | [20]
inactive: all other assays above

O=C1CCC(C2CCCCC2)CC1
active: [4] 27.6 µM [middle of 4 runs]
not listed: [17] | [18] | [19]
inactive: all other assays above

CCOC(=O)O[C@H](C)OC(=O)c1ccc2c(c1)cc(C(=O)NC1CCN(C(C)C)CC1)n2Cc1cc(-c2ccc(Cl)s2)on1
active: [2] 8.99 µM | [9] 7.05 µM | [10] 11 µM | [11] 6.56 µM | [12] 7.08 µM | [13] 6.77 µM | [14] 8.78 µM | [16] 5.03 µM
inactive: [4] | [17]

CCCCCc1ccc(N)cc1
inactive: [1] | [2] | [4] | [17] | [7] | [8] | [9] | [10] | [11] | [13] | [14] | [15]
active: [4] 100 µM and 34 µM | [12] 14.5 µM

NC(=O)c1nc(-c2cccc(-c3cc(F)ccc3OCC(F)(F)C(F)(F)F)c2)n[nH]1
inactive: [1] | [15]
active: [4] 13 µM | [17] 8.71 µM | [9] 34.9 µM | [10] 38.8 µM | [11] 35.3 µM | [12] 22.6 µM | [13] 34.4 µM | [14] 41.4 µM | [16] 31.9 µM

Source: PubChem BioAssay (EPA / NIEHS)
